From PubChem BioAssay (NCI)
The panel holds about 83,000 compounds, 20% with a hit somewhere; the sample as a whole holds those more often.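 The test compound was applied at a single concentration to cells in 96-well plates for 48 hours, and percent growth was recorded.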 The source made the active and inactive calls. How the source made its calls: active means growth percent below 10; inactive means the rest.

Columns and labels:
Assay in all cases: NCI-60 one-dose screen, 48 h (100 = growth as untreated, 0 = no growth, -100 = all killed)
Details in all cases: 10 µM unless noted
[1] = system: RPMI-8226 leukemia
[2] = system: OVCAR-8 ovarian
[3] = system: OVCAR-5 ovarian
[4] = system: OVCAR-4 ovarian
[5] = system: SK-OV-3 ovarian
[6] = system: IGROV1 ovarian
[7] = system: OVCAR-3 ovarian
[8] = system: HS 578T breast
[9] = system: NCI/ADR-RES ovarian
[10] = system: T-47D breast

Measured: growth

O=C(Nc1ccc(Cl)cc1)c1cc2c(cc1O)[nH]c1ccccc12
inactive: [3] 59.8% | [4] 30.6% | [5] 24.4% | [6] 163% | [8] 52%
active: [1] -61.6% | [2] 8.57% | [7] 6.34% | [9] 0.0543% | [10] -1.88%

Cc1ccsc1/C=C/C1=NCCCN1C
inactive: [1] 100% | [2] 108% | [3] 111% | [4] 102% | [5] 103% | [6] 101% | [7] 108% | [8] 115% | [9] 107% | [10] 93.9%

CN1CCN(Cc2ccc(NC(=O)c3[nH]ncc3Nc3ccnc4ccnn34)cc2)CC1
inactive: [1] 111% | [2] 61.8% | [3] 94% | [4] 62.1% | [5] 29.1% | [6] 58.3% | [7] 53.7% | [8] 63% | [9] 107% | [10] 63.2%

COc1cc(-c2cc(C(=O)Nc3nc4ccccc4s3)nc3cc(-c4ccccc4)nn23)cc(OC)c1OC
inactive: [1] 73.7% | [2] 60.2% | [3] 106% | [4] 82.5% | [5] 97.7% | [6] 99.7% | [7] 48.1% | [8] 62.1% | [9] 73.3% | [10] 83.7%

COc1cc(Oc2cc(-c3cccnc3)ccc2NC(=O)Nc2ccc(F)cc2F)cc(OC)c1OC
inactive: [1] 93.6% | [2] 92.8% | [3] 117% | [4] 113% | [5] 89.1% | [6] 116% | [7] 102% | [8] 99.9% | [9] 95.2% | [10] 71.5%

C=C1c2c(C)nn(-c3ccc(C#CCOC4OC(CO)C(O)C(O)C4O)cc3)c2N(C)C23C[C@H]1C1(C)c4c(C)nn(-c5ccc(C#CCOC6OC(CO)C(O)C(O)C6O)cc5)c4N(C)C(C)(C[C@H]12)C3 (stereo partly specified)
active: [1] -36.4% | [7] 3.73% | [8] 1.04% | [10] 7.11%
inactive: [2] 12% | [3] 51% | [4] 14.7% | [5] 15.3% | [6] 24.7% | [9] 77.2%

N#CCCCCCn1c2ccccc2c2c3c(c4c5ccccc5[nH]c4c21)C(=O)N(O)C3=O
inactive: [4] 19.5% | [5] 41.3% | [8] 19.8% | [9] 67.9% | [10] 14.2%
active: [1] -18.3% | [2] 7.06% | [3] -18.3% | [6] -1.36% | [7] -13.4%

CC(=O)c1ccc2c3c(n(C)c2c1)CCCC3
inactive: [1] 90.2% | [2] 106% | [3] 91.7% | [4] 106% | [5] 110% | [6] 104% | [7] 111% | [8] 141% | [9] 96.9% | [10] 109%

CCCC[N+](CCCC)=c1ccc2nc3c(C)cc(N(CC)CC)cc3sc-2c1
active: [1] -48.2% | [2] 5.84% | [3] 4.55% | [5] -8.75% | [7] -23.3% | [8] 6.6% | [9] -11.9% | [10] -23.3%
inactive: [4] 22.9% | [6] 43.2%

CN(C)c1ccc2[nH]c3c(C(N)=O)cc(=O)c(=O)c=3oc2c1
active: [1] 5% | [7] -9.97%
inactive: [2] 25.4% | [3] 89% | [4] 49.1% | [5] 82% | [6] 32.5% | [8] 20.4% | [9] 58.1% | [10] 18.1%

COc1cc2c(cc1OC)C1CCN3C(=O)CCC3N1CC2 (stereo unspecified)
inactive: [1] 102% | [2] 113% | [3] 109% | [4] 116% | [5] 112% | [6] 125% | [7] 113% | [8] 97.9% | [9] 99.6% | [10] 105%

O=C1C[C@@H]2/C(=C(O)\C=C\c3ccccc3)C(=O)C=C[C@@H]2O1
inactive: [1] 32.5% | [3] 51.5% | [4] 37.5% | [5] 86.1% | [10] 16.7%
active: [2] 8.54% | [6] -52.6% | [7] -46.2% | [8] -2.33% | [9] 7.67%

COc1cc2c(c(OC)c1OC)-c1ccc(NN(C(=O)c3ccccc3)C(=O)c3ccccc3)c(=O)cc1[C@@H](NC(C)=O)CC2 (tested in a mixture with another compound)
inactive: [1] 66.6% | [2] 47.1% | [3] 68% | [4] 63.4% | [5] 20.8% | [6] 12.3% | [9] 74% | [10] 41.7%
active: [7] 2.09% | [8] -6.83%

Cc1ccc(C(=O)Nc2ccc(Cl)cc2C(=O)NCc2ccccc2)cc1
inactive: [1] 77.8% | [2] 87.9% | [3] 100% | [4] 79.5% | [5] 117% | [6] 84.1% | [7] 91.6% | [8] 89.7% | [9] 72.5% | [10] 94%

COc1ccc(-c2cnnn2-c2cc(OC)c3c(c2)OCO3)cc1
inactive: [2] 13.1% | [3] 45.1% | [4] 64.7% | [6] 17.9% | [9] 12.1% | [10] 50.3%
active: [1] 9.18% | [5] -1.59% | [7] -37.5% | [8] 5.54%

OCc1nnn(-c2ccccc2)c1CO
inactive: [1] 101% | [2] 109% | [3] 112% | [4] 99.2% | [5] 129% | [6] 108% | [7] 117% | [8] 117% | [9] 115% | [10] 114%

CN1CCN(CC(=O)Nc2nc3c(s2)Nc2cc(Cl)c(Cl)cc2NC3=O)CC1
inactive: [1] 108% | [2] 99.3% | [3] 113% | [4] 116% | [5] 99% | [6] 110% | [7] 115% | [8] 107% | [9] 109% | [10] 98.1%

CSc1nc2c(c(=O)[nH]1)C(c1ccc(Cl)cc1)C1=C(N2)/C(=C/c2ccc(Cl)cc2)CNC1 (stereo unspecified)
active: [1] -13.4% | [7] 4.17%
inactive: [2] 31.6% | [3] 105% | [4] 33.1% | [5] 87.4% | [6] 26.1% | [8] 68.7% | [9] 74.5% | [10] 54.3%

O=C(CSc1nc2c(n1Nc1ccccc1)-c1ccccc1SC2)Nc1nc(-c2ccc(Cl)cc2)cs1
active: [4] 8.37%
inactive: [1] 86.1% | [2] 57.3% | [3] 93.6% | [5] 82.9% | [6] 86% | [7] 65.7% | [8] 23.4% | [9] 66% | [10] 66.8%

CC(C)c1nc(N(C)S(C)(=O)=O)nc(-c2ccc(F)cc2)c1/C=C/[C@@H](O)C[C@@H](O)CC(=O)O
inactive: [1] 113% | [2] 90.5% | [3] 108% | [4] 100% | [5] 104% | [6] 105% | [7] 99.4% | [8] 110% | [9] 104% | [10] 99.4%

COC(=O)CCC1=C(CC(=O)OC)C(C)=N/C1=C\c1[nH]c(-c2ccc[nH]2)cc1OC
inactive: [3] 65% | [4] 27.4% | [5] 64.6% | [6] 42.1% | [7] 17.4% | [8] 52.2% | [9] 17.5% | [10] 40.1%
active: [1] -42.3% | [2] 9.85%

S=C(c1ccccc1)N1CCN(c2cccc(Cl)c2)CC1
inactive: [1] 86.9% | [2] 102% | [3] 97.2% | [4] 120% | [5] 103% | [6] 107% | [9] 103% | [10] 96.9%

C=Cc1nn2c(CCC(=O)c3nc4ccccc4[nH]3)nnc2s1
inactive: [1] 110% | [2] 108% | [3] 102% | [4] 110% | [5] 106% | [6] 106% | [7] 107% | [9] 100% | [10] 106%

COc1ccc2c(c1)nc(N)c1c3cc(C)c(C)cc3cn21
inactive: [1] 81.1% | [2] 82.3% | [3] 111% | [4] 78.5% | [5] 86.8% | [6] 77.2% | [7] 70.6% | [9] 37.3% | [10] 63.8%

COc1ccc2nc(-c3ccc(-n4cncc4-c4ccc(OC)c(N)c4)cc3)sc2c1
inactive: [1] 88.2% | [2] 96.8% | [3] 108% | [4] 87% | [5] 117% | [6] 113% | [8] 101% | [9] 115%

CC[N+](C)(CC)CCCC(C)Nc1ccnc2cc(Cl)ccc12 (stereo unspecified)
inactive: [1] 106% | [2] 100% | [3] 119% | [4] 112% | [5] 111% | [6] 110% | [7] 101% | [8] 104% | [9] 112% | [10] 101%

Cn1cc(-c2csc(-c3cn(C)c4ncccc34)n2)c2cc(Br)cnc21
inactive: [1] 79.3% | [2] 94.3% | [3] 88.1% | [4] 92.1% | [5] 105% | [6] 110% | [7] 119% | [9] 79.2% | [10] 77%

COc1ccc2nccc(/C=C/c3ccnc4ccc(OC)cc34)c2c1
active: [1] -5.34%
inactive: [2] 68.9% | [3] 117% | [4] 104% | [5] 115% | [6] 102% | [9] 101% | [10] 98.4%
